Most compounds without a hit are left out; they make up all but 2.3% or so of the library.
PP5 primary – blocks human protein phosphatase 5 activity; P53041; purified PP5c, OMFP substrate fluorescence; inhibition, % at 6.7 µM; actives 0.18% (n = 320,000);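 active = inhibition above the campaign's mean inhibition across all tested compounds plus 3 SD, cut at about 9.5% in these data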
Target sequence (P53041 whole entry, looked up): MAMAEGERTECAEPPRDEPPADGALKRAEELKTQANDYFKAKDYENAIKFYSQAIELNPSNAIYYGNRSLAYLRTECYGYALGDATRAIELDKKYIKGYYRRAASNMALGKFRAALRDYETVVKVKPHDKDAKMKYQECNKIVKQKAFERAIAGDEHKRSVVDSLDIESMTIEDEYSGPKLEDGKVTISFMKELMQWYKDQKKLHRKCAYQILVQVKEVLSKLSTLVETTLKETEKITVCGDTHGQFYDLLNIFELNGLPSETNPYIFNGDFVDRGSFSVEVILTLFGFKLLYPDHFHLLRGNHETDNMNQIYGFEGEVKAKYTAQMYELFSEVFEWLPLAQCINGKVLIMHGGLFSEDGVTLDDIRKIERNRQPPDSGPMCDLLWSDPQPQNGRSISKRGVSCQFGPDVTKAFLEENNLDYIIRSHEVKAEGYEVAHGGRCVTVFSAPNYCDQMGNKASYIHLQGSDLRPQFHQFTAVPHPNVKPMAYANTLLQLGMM
PP1 inh – PP1-alpha (human) inhibition in PP5 counter-screen; actives 0.9% (n = 320,000); purified PP1alpha, OMFP fluorescence; inhibition, % at 6.7 µM; P62136;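 active = inhibition above the mean inhibition of all tested compounds plus 3 SD, computed separately for each screening campaign, cut at about 15% in these data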
EBNA-1 inh – blocks EBNA-1 binding to DNA; EBNA-1 DNA binding, fluorescence polarization; inhibition, % at 14.8 µM; actives 0.34% (n = 300,000); AID 1950; in the data active = inhibition above about 28%
ZTA DNA inh – blocks Epstein-Barr virus ZTA, an EBNA-1 counter-screen; ZTA-DNA binding, fluorescence polarization; actives 0.15% (n = 320,000); inhibition, % at 11 µM; in the data active = inhibition above about 33%
MsrA act – activates bovine MsrA enzyme. purified bovine MsrA, absorbance read-out. activation, % at 10.6 µM. actives 0.3% (n = 360,000). AID 602163; in the data active = activation above about 7.5%
MsrA inh – bovine MsrA inhibition | purified bovine MsrA, absorbance read-out | inhibition, % at 15.5 µM | actives 0.75% (n = 360,000) | AID 651718; in the data active = inhibition above about 4.5%
EBNA-1 inh conf – EBNA-1 (EBV) inhibition, confirmation. shares compounds with EBNA-1 inh. actives 35% (n = 830). AID 2292. inhibition, % at 14.8 µM. Recombinant EBNA-1 DBD, Cy5-DNA fluorescence polarization;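 active = mean inhibition across replicates above a set limit taken from the earlier primary screen, cut at about 28% in these data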
ZTA counter trip – blocks Epstein-Barr virus ZTA in triplicate, EBNA-1 counter-screen. AID 2328. inhibition, % at 11.1 µM. 830 tested, under 10 active. shares compounds with EBNA-1 inh. Zta-ZRE DNA binding, Cy5 fluorescence polarization;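 active = mean inhibition over triplicates above a set limit taken from the primary EBNA-1 screen, cut at about 37% in these data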;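 also: purified full length Zta protein with Cy5 labeled ZRE DNA probe; inhibitors lower polarization by freeing the labeled DNA probe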
Each line names hits and unclear results; the compound was inactive in the other large screens (follow-up assays come after a bar, where shown).

O=C(COc1ccccc1)N=C1SC2CS(=O)(=O)CC2N1Cc1ccccc1 (stereo unspecified)	EBNA-1 inh active | EBNA-1 inh conf inactive | ZTA counter trip inactive
CCCN(CC(=O)Nc1ccccc1C)C(=O)c1ccc(N2CCCC2=O)cc1	none (no result: EBNA-1 inh)
Cc1c(OC(C)C(=O)NCc2ccncc2)ccc2c3c(c(=O)oc12)CCCC3 (stereo unspecified)	none
O=C(CCCCCNc1nc(=S)[nH]c2ccccc12)NCCc1ccc(Cl)cc1	EBNA-1 inh 66.1 | EBNA-1 inh conf 67.9 | ZTA counter trip inactive
COc1ccccc1NC(=O)CSc1nnnn1-c1ccc(F)cc1	none
COc1cc(-c2nc3cccc(C)n3c2NCC2CCCO2)ccc1O (stereo unspecified)	none
COCCCNC(=O)c1c(N)n(-c2ccccc2)c2nc3ccccc3nc12	none
C[C@@H]1CN([C@H](C)CO)C(=O)CCCn2cc(nn2)CO[C@H]1CN(C)C(=O)c1ccc2ccn(C)c2c1	none (no result: PP5 primary, PP1 inh, EBNA-1 inh, ZTA DNA inh)
COc1cc(/C=C2/CC(C)OC2=O)c([N+](=O)[O-])cc1OC (stereo unspecified)	none
Cc1ccc(C)c(NC(=O)NNS(=O)(=O)c2ccc(C)c(C)c2)c1	none
CC(=O)c1cc(C)ccc1OC(=O)c1cccc2nc(C)oc12	EBNA-1 inh 81.2 | EBNA-1 inh conf inactive | ZTA counter trip inactive
COc1ccc(/C=N/n2cnc3c([nH]c4ccccc43)c2=O)cc1CO	EBNA-1 inh 28.9 | EBNA-1 inh conf inactive | ZTA counter trip inactive
CCOc1ccc(/C=N/NC(=O)C(=O)NCc2ccco2)cc1	EBNA-1 inh 33.9 | EBNA-1 inh conf inactive | ZTA counter trip inactive
Cc1cc(C)n(-c2ccc(Cl)c(C(=O)OCC(N)=O)n2)n1	EBNA-1 inh 36.5 | EBNA-1 inh conf inactive | ZTA counter trip inactive
O=C(CSc1ccc(-c2ccco2)nn1)Nc1ccc(F)cc1F	none
CCOc1ncccc1C(=O)OCC(=O)Nc1ccc(C(N)=O)cc1	EBNA-1 inh active | EBNA-1 inh conf inactive | ZTA counter trip inactive
CCn1nnc(-c2ccccc2NC(=O)c2cccc(-n3cnnn3)c2)n1	EBNA-1 inh 87.4 | EBNA-1 inh conf 83.3 | ZTA counter trip inactive
O=C(CSc1nnc2c3c4c(sc3ncn12)CCCC4)NCc1ccco1	EBNA-1 inh 32.2 | EBNA-1 inh conf inactive | ZTA counter trip inactive
O=C(CSCc1nc2scc(-c3cccs3)c2c(=O)[nH]1)Nc1ccccn1	none
CCSc1ccccc1C(=O)NCCc1ccccc1	none
Cc1ccc(/C(N)=N/OC(=O)c2ccc3ccccc3c2)cc1	EBNA-1 inh 31.3 | EBNA-1 inh conf 42.5 | ZTA counter trip inactive
O=C(CSc1nnc(SCc2cccc3ccccc23)s1)N=Nc1c(O)[nH]c2ccccc12	none (no result: MsrA act, MsrA inh)
CCN(CC(=O)NC(C)C)C(=O)Cc1ccc(C)c(C)c1	none
O=C(N/N=C/c1ccc2c(c1)OCO2)c1cc2ccccc2o1	EBNA-1 inh 29.9 | EBNA-1 inh conf inactive | ZTA counter trip inactive
CCOc1ccc(-c2c(C(=O)N/N=C/c3cccnc3)nnn2-c2nonc2N)cc1	none
O=C(CSc1ccc([N+](=O)[O-])cn1)Nc1cc(C(F)(F)F)ccc1N1CCOCC1	none
COc1ccccc1NS(=O)(=O)c1cc(NC(=O)c2ccc3ccccc3n2)ccc1Cl	EBNA-1 inh 51.6 | EBNA-1 inh conf inactive | ZTA counter trip inactive
Cc1cc(Cl)ccc1OCC(=O)NC(=S)Nc1ccccc1N1CCOCC1	EBNA-1 inh 44 | EBNA-1 inh conf 38 | ZTA counter trip inactive
CC(=O)Nc1ccc(NC(=O)Cc2sc(-c3cccnc3)nc2-c2ccc(C)cc2)cc1	EBNA-1 inh 54.2 | EBNA-1 inh conf 52.0 | ZTA counter trip inactive
Cc1occc1C(=O)N1CCCC(N2CCN(c3ccccc3F)CC2)C1 (stereo unspecified)	none
COc1cccc(CNCCc2c[nH]c3ccccc23)c1OCc1ccc(F)cc1	none
c1ccc(N2CCOCCOCCOCCOCC2)cc1	none
NC(=O)COC(=O)/C=C/c1cccc(Br)c1	none
C=C(C)CC(NCCc1ccccc1)c1ccco1 (stereo unspecified)	none (no result: PP5 primary, PP1 inh, EBNA-1 inh, ZTA DNA inh)
CCC(=O)Nc1ccc(Cl)c(NC(=S)NC(=O)COc2ccc(Cl)cc2)c1	EBNA-1 inh 58.2 | EBNA-1 inh conf inactive | ZTA counter trip inactive
O=C1c2ccccc2C(=O)N1CCCCN(C(=O)c1cc2ccccc2oc1=O)c1ccc(Cl)cc1	EBNA-1 inh 36.6 | EBNA-1 inh conf inactive | ZTA counter trip inactive
COc1ccc(-n2ncc3c(=O)n(CC(=O)N4c5ccccc5CC4C)cnc32)cc1 (stereo unspecified)	EBNA-1 inh 31.1 | EBNA-1 inh conf inactive | ZTA counter trip inactive
COc1cccc(OC(=O)c2cc3ccccc3oc2=O)c1	none
CN(c1ccc(OCC(=O)Nc2nc3ccccc3s2)cc1)S(=O)(=O)c1ccccc1	EBNA-1 inh 46.6 | EBNA-1 inh conf inactive | ZTA counter trip inactive
COc1cccc(-c2c(C(=O)N/N=C(\C)c3ccc(Cl)s3)nnn2-c2nonc2N)c1	EBNA-1 inh 35.3 | EBNA-1 inh conf inactive | ZTA counter trip inactive
O=C(CNCCc1ccc(F)cc1)Nc1cc(F)ccc1F	none
COc1cccc2c1C(=O)c1c(O)c3c(c(O)c1C2=O)C[C@@](O)(C(C)=O)C[C@@H]3O[C@H]1C[C@H](N)[C@H](O)[C@H](C)O1	none (no result: PP5 primary, PP1 inh, EBNA-1 inh, ZTA DNA inh)
COc1ccc(/C=N/n2cnc3c([nH]c4ccc(Br)cc43)c2=O)cc1CN1CCOCC1	none (no result: MsrA act)
COc1ccc(C(NC(=O)/C=C\c2ccco2)c2ccc(OC)c(OC)c2)cc1 (stereo unspecified)	EBNA-1 inh 39.3 | EBNA-1 inh conf inactive | ZTA counter trip inactive
COC(=O)c1ccc(Cn2cnc3c(cnn3-c3ccc(Cl)cc3)c2=O)o1	EBNA-1 inh 46 | EBNA-1 inh conf inactive | ZTA counter trip inactive
CCN(CCNCC(O)COCc1ccc(Cl)cc1)c1cccc(C)c1 (stereo unspecified)	none
C=CCOc1ccc(-c2nc3c(c(=O)[nH]c(=O)n3Cc3ccccc3)n2CCCOC)cc1	EBNA-1 inh 29.1 | EBNA-1 inh conf inactive | ZTA counter trip inactive
O=C(Nc1ccc(N2CCN(Cc3ccccc3)CC2)cc1)c1ccccc1[N+](=O)[O-]	none
Cc1cc(C(=O)CN2C(=O)NC3(CCCc4sccc43)C2=O)c(C)n1-c1ccc(Cl)cc1 (stereo unspecified)	EBNA-1 inh 33.8 | EBNA-1 inh conf inactive | ZTA counter trip inactive
